SARS PLP yeast: inhibitors of SARS-CoV papain-like protease in yeast; 330,000 compounds, 0.19% hits; Potency, µM (titrated, usually from 32.9 µM), hits mostly activators; AID 485353; S. cerevisiae expressing SARS-CoV PLpro, growth rescue; calls by dose curve; also: nearly all actives have a fitted effect of over 55% in size
AMA1-RON2 inh: AMA1-RON2 (P. falciparum) interaction inhibition. AlphaScreen AMA1-biotinylated RON2 peptide binding. Potency, µM (series often up to 58.2 µM), actives largely listed as inhibitors. 360,000 compounds, 0.2% hits; also: nearly all actives have a fitted effect of over 45% in size
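AMA1 (3D7) with his tag at 25 nM final met compounds first, then biotinylated RON2 peptide at 25 nM; detection used donor plus acceptor beads, 10 µg/mL apiece, read by AlphaScreen after 30 min at room temperature.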
Pf growth 96h: P. falciparum growth inhibition at 96 hour, primary screen for plastid delayed-death inhibitors; P. falciparum luciferase reporter growth, 96 h; Potency, µM (top dose mostly 28.7 µM), most hits filed as inhibitors; 320,000 compounds, 6.9% hits
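Erythrocytes infected with luciferase-expressing P. falciparum were dispensed at 2% hematocrit and 0.05% parasitemia (final), then incubated with compounds 96 hours at 37 C in 5% CO2. Luminescence after detection reagent addition reported growth.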
NS1 inh: blocks influenza NS1 protein function; 270,000 compounds, 0.4% hits; Potency, µM (top dose mostly 46.1 µM); AID 2326; calls by dose curve; also: actives are rising curves; nearly all actives have a fitted effect of over 50% in size
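S. cerevisiae expressing influenza A NS1, grown in glucose, washed, then diluted 1:100 into pH 6.0 -URA galactose medium with 23 nl compound. Growth recovery read as OD600; NS1-free strain serves as control.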
HCV inh: inhibitors of hepatitis C virus infection | 340,000 compounds, 3.4% hits | Huh7.5.1 HCVcc-Cre infection, luciferase reporter, 44 h | Potency, µM (top dose mostly 41.8 µM), hits mostly inhibitors | AID 651820
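Cells seeded at 1,000/well and cultured 4 h, then compounds added followed by HCVcc-Cre virus (~0.5 moi). After 44 h further culture, luciferase substrate was added, plates held 15 min at room temperature, and luminescence read for 15 sec.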
Pf growth 48h: P. falciparum growth inhibition at 48 hours (one generation); P. falciparum luciferase growth in erythrocytes, 48 h; Potency, µM (top dose mostly 28.7 µM), most hits filed as inhibitors; 310,000 compounds, 5.9% hits
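Luminescence readout; reporter = integrated firefly luciferase in P. falciparum. RBC culture at 2% hematocrit, 0.1% parasitemia final, 37 C/5% CO2; decreased signal taken as growth inhibition.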
Of the large screens only hits and unclear results are named; the others gave an inactive call. A selection: hits, their analogues and other compounds. The true share with any hit is near 12%. Unless noted, calls follow the shape of the dose curve; as a rule, active = well fitted curve in the direction sought with a large enough effect; inconclusive = small, poorly fitted or top-dose-only effect, or another doubt; inactive = no such curve, though single readings can be large; an effect the other way counts as inactive or inconclusive.

CCN(CC)S(=O)(=O)c1cc(C(=O)Nc2cc(Cl)ccc2N2CCN(C)CC2)ccc1Cl	Pf growth 96h 2.62µM (no result: Pf growth 48h)
CCn1c2ccccc2c2cc([N+](=O)[O-])ccc21	HCV inh inconclusive, Pf growth 48h inconclusive (no result: NS1 inh)
Nc1nc(-c2c(Cl)cccc2Cl)no1	none
Cc1oc(-c2ccccc2)nc1C(=O)O	none
O=[N+]([O-])c1ccc(N2CCCC2)cc1NC(c1ccccc1)c1ccccc1	Pf growth 96h inconclusive, HCV inh inconclusive, Pf growth 48h inconclusive
COc1ccc(-c2cc(C(=O)OCC(=O)N(C)C)c3ccccc3n2)cc1	HCV inh inconclusive
Cc1ccccc1NC(=O)COc1ccc(Br)cc1C	Pf growth 96h inconclusive
CC(Oc1ccc(F)cc1)C(=O)N(CCC1=CCCCC1)c1c(N)n(Cc2ccccc2)c(=O)[nH]c1=O (stereo not given)	Pf growth 96h 9.3µM, HCV inh inconclusive, Pf growth 48h inconclusive (no result: NS1 inh)
CC(=O)Oc1ccc(Cl)cc1/C=C/c1cc(OC(C)=O)c2ccccc2n1	Pf growth 96h inconclusive, Pf growth 48h 1.7µM (no result: AMA1-RON2 inh)
CCOC(=O)N1CCN(C(=O)c2ccc3c(SCC(=O)O)c4c(nc3c2)CCCC4)CC1	Pf growth 96h 12µM
Cc1ccc(-c2nc3c(Cl)cc(C(F)(F)F)cn3c2Cc2cccc(F)c2)cc1	none (no result: SARS PLP yeast, Pf growth 96h, NS1 inh, HCV inh, Pf growth 48h)
Cc1ccc(CSCC(=O)Nc2ccc(N3CCOCC3)cc2N2CCOCC2)cc1	Pf growth 96h inconclusive, Pf growth 48h 5.22µM (no result: NS1 inh)
CCCCNc1c([N+](=O)[O-])cc(C)cc1[N+](=O)[O-]	AMA1-RON2 inh 19µM, Pf growth 96h inconclusive, HCV inh inconclusive
COc1cccc(-c2noc(C3CCCN(C(=O)CC(C)(C)C)C3)n2)c1 (stereo not given)	HCV inh 10µM
O=C(Nc1ccc(Nc2ccccc2)cc1)c1c(Cl)cccc1Cl	HCV inh 10µM (no result: SARS PLP yeast, Pf growth 96h, NS1 inh, Pf growth 48h)
COc1ccc2oc(=N)c(C(=O)Nc3cccc(C)c3C)cc2c1	Pf growth 96h inconclusive
COc1ccccc1C(NC(C)=O)c1cc(Cl)c2cccnc2c1O (stereo not given)	HCV inh inconclusive
Cn1cccc1/C=N\NC(=O)C1COc2ccc(C(C)(C)C)cc2O1 (stereo not given)	none
CCOc1ccccc1C(=O)Nc1nccs1	Pf growth 96h 6.57µM, HCV inh 5.62µM
CC(C)CCC(=O)OC1CCC2C3CCC4=CC(=O)CC[C@]4(C)C3CC[C@]12C (stereo not given in full)	Pf growth 96h 12µM, Pf growth 48h 13µM (no result: SARS PLP yeast, AMA1-RON2 inh, NS1 inh, HCV inh)
CSc1nc(C)cc(Nc2ccc(O)c(CN3CCOCC3)c2)n1	none (no result: SARS PLP yeast, AMA1-RON2 inh, Pf growth 96h, HCV inh, Pf growth 48h)
O=C(C1=C[C@H](c2ccc3c(c2)OCO3)C[C@H](OCCCCO)O1)N1CCN(Cc2ccccc2)CC1	Pf growth 96h 13µM, HCV inh inconclusive, Pf growth 48h inconclusive
O=C(c1cc(-c2cccc(Br)c2)nc2ccccc12)N1CCCC1	Pf growth 48h inconclusive
CCCCNc1c(-c2ccc(SC(C)CC)cc2)nc2ccccn12 (stereo not given)	HCV inh 22.4µM (no result: NS1 inh)
Clc1ccccc1CNC1CN2CCC1CC2 (stereo not given)	NS1 inh inconclusive
CCN1C(=O)[C@H]2[C@@H](c3ccc(-c4ccc(OC)cc4)cc3)N3CCCC[C@@]3(C(=O)OC)[C@H]2C1=O	Pf growth 96h inconclusive, HCV inh inconclusive, Pf growth 48h 14.7µM (no result: NS1 inh)
Cc1ccc(CSCC(=O)Nc2ccccc2C(=O)O)cc1	Pf growth 96h 2.08µM
COc1ccccc1NS(=O)(=O)c1cccc(NC(=O)C2CC2)c1	Pf growth 96h inconclusive, Pf growth 48h inconclusive (no result: NS1 inh)
CSc1ccc(CN2CCC(C(=O)NCc3ccc(C)cc3)CC2)cc1	AMA1-RON2 inh inconclusive, HCV inh inconclusive
Cc1ccc(NC(=O)C2Cc3ccccc3CN2C(=O)c2ccco2)cc1S(=O)(=O)N(C)C (stereo not given)	none
O=C(NCCc1csc(-c2ccccc2)n1)c1c(F)cccc1F	HCV inh inconclusive (no result: NS1 inh)
Cc1ccccc1OCCn1cc(C(=O)O)c2ccccc21	none (no result: NS1 inh)
COc1ccc2c(c1)-c1nc(/N=C/c3ccccc3O)sc1CC2	Pf growth 96h inconclusive, HCV inh 10µM
O=C(CSc1nc2nn(-c3ccccc3)c(=O)c-2c2n1CCCCC2)Nc1ccc(F)c(F)c1	HCV inh inconclusive (no result: Pf growth 96h, NS1 inh, Pf growth 48h)
COc1cccc(/C=N/NC(=O)c2cc3cc([N+](=O)[O-])ccc3s2)c1O	SARS PLP yeast inconclusive, Pf growth 96h inconclusive, HCV inh inconclusive, Pf growth 48h 4.15µM
O=C(NCCN1CCCCC1)Nc1ccc(Br)cc1	HCV inh inconclusive, Pf growth 48h inconclusive
O=C(NCc1cccnc1)/C(=C\c1ccc(-c2ccc(Br)cc2)o1)S(=O)(=O)c1ccccc1	SARS PLP yeast inconclusive, Pf growth 96h inconclusive, HCV inh 11µM, Pf growth 48h inconclusive
CN1CCN(NC(=O)c2ccc(S(=O)(=O)N3CC4(C)CC3CC(C)(C)C4)cc2)CC1 (stereo not given)	none
C(=N\Nc1nc2ccccc2[nH]1)/c1ccncc1	Pf growth 48h inconclusive (no result: NS1 inh)
Cc1cc(C)c2[nH]c(=O)c(C(c3nnnn3CC3CCCO3)N3CCC(C)CC3)cc2c1 (stereo not given)	Pf growth 48h inconclusive
O=C(/C=C/c1ccc(Cl)cc1)NC(=S)Nc1ccc(NC(=O)c2ccco2)cc1	Pf growth 96h 15µM, HCV inh inconclusive
CCOC(=O)c1c(C)[nH]c(C(=O)COC(=O)c2cc(C)oc2C)c1C	HCV inh inconclusive (no result: NS1 inh)
Clc1ccc(-c2ccn[nH]2)cc1	Pf growth 96h inconclusive (no result: NS1 inh)
CCOC(=O)N1CCC(NS(=O)(=O)c2ccc(NC(C)=O)c(Cl)c2)CC1	HCV inh 6.3µM
COc1ccc(CCNC(=O)CCCOc2ccc(Cl)cc2)cc1OC	HCV inh inconclusive
CCOc1ccc(CN2CCN(Cc3[nH]c4ccccc4c3C)CC2CCO)cc1 (stereo not given)	Pf growth 96h 10.4µM, HCV inh inconclusive, Pf growth 48h inconclusive
CCC(C)NC(=O)CC(NS(=O)(=O)c1ccc(NC(C)=O)cc1)C(C)C (stereo not given)	none (no result: NS1 inh)
O=C(CNC(=S)NC(=O)c1cccc([N+](=O)[O-])c1)c1ccccc1	Pf growth 96h 10.4µM
Cc1cccc(N2CCN(C(=O)c3c(C)nn(Cc4ccccc4Cl)c3C)CC2)c1C	Pf growth 96h 7.4µM, HCV inh 32µM (no result: Pf growth 48h)
CCCc1c(CC)c(=N)c2ccccc2n1C	Pf growth 48h 0.329µM
CCN1C(=O)[C@H]2[C@@H](c3ccc(-c4ccc(F)cc4)c(OC)c3)N[C@@](Cc3ccccc3)(C(=O)OC)[C@H]2C1=O	HCV inh inconclusive (no result: Pf growth 96h, NS1 inh, Pf growth 48h)

Compound activity: PubChem, National Center for Advancing Translational Sciences (NCATS)
